Mtb hypoxia inh: PubChem AID 1159583; M. tuberculosis hypoxia-regulated fluorescent reporter, fluorescence; fluorescence inhibition, % (test concentration not listed); 300,000 tested, 0.1% active; in the data active = fluorescence inhibition mostly above about 23%, no sharp cut-off; inactive = mostly below about 17%
FBA Mtb inh: Mtb FBA enzyme inhibitors, primary screen, biochemical, fluorescence, strain H37Rv; Fructose-bisphosphate aldolase (Mycobacterium tuberculosis (strain ATCC 25618 / H37Rv)), …; purified M. tuberculosis FBA, fluorescence read-out; inhibition, % at 1 µM; 360,000 tested, 2.3% active;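 also: 0% = vehicle and 100% = reference inhibitor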
Target sequence (P9WQA3 whole entry, looked up): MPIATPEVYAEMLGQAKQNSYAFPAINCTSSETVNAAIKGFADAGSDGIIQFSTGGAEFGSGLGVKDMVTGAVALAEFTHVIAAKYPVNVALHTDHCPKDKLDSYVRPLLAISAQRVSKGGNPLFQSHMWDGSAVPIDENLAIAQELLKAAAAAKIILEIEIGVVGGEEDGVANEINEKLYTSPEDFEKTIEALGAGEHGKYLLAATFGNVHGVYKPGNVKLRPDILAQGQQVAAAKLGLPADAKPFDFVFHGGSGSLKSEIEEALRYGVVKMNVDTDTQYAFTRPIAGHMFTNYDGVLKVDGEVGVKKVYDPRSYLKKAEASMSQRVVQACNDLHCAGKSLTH
DUSP3 inh: VHR1 phosphatase inhibitors, primary screen, biochemical, absorbance, uHTS | Dual specificity protein phosphatase 3 (Homo sapiens), P51452 | recombinant VHR phosphatase, pNPP absorbance | inhibition, % at 13.3 µM | 290,000 tested, 0.52% active; in the data active = inhibition above about 50%
Target sequence (P51452 whole entry, looked up): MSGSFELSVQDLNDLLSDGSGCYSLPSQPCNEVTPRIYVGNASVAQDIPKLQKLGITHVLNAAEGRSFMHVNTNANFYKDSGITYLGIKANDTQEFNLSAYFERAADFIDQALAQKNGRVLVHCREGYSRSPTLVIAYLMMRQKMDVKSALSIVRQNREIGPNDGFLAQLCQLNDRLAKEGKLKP
GDH-TPI counter-1: GDH-TPI coupling enzyme inhibitors, primary screen, artefact control for M. tuberculosis FBA inhibitor project, biochemical, absorbance, full deck. GDH-TPI coupled enzyme counterscreen, NADH absorbance. AID 588335, 2011. inhibition, % at 4.8 µM. 360,000 tested, 1.2% active; in the data active = inhibition above about 30%;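 also: 0% = DMSO wells and 100% = wells lacking the enzyme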
Mtb betalactam: beta-lactam sensitization of Mtb H37Rv, H37Rv; M. tuberculosis H37Rv growth with meropenem, percent inhibition; inhibition, % at 25 µM; 330,000 tested, 0.27% active; AID 434955, 2010; call rule not given here;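 also: growth measured after seven days incubation then overnight dye step; 0% = bacteria only wells and 100% = bacteria with antibiotic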
Mtb FBA confirm: M. tuberculosis aldolase blockers, biochemical, fluorescence, strain H37Rv, confirmation. shares compounds with FBA Mtb inh. purified M. tuberculosis FBA, fluorescence read-out. inhibition, % at 1 µM. 5,600 tested, 78% active. AID 651616, 2012;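 also: 0% = vehicle wells and 100% = reference inhibitor wells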
GDH-TPI counter-2: GDH-TPI coupling enzyme inhibitors, artefact control for M. tuberculosis FBA inhibitor project, biochemical, fluorescence, high throughput. shares compounds with FBA Mtb inh. GDH-TPI coupled enzyme counterscreen. inhibition, % at 1 µM. 5,600 tested, 81% active; in the data active = inhibition above about 10%
GDH-TPI DR: GDH-TPI coupling enzyme inhibitors, dose response, artefact control for M. tuberculosis FBA inhibitor project, biochemical, fluorescence, IC50; shares compounds with FBA Mtb inh; IC50, µM; 170 tested, 79% active; GDH-TPI coupled enzyme assay, artifact counterscreen; call rule not given here
An asterisk follows results filed as active; / = no result given; + = active, no number. Rows were chosen to be rich in hits. Some 3.6% of all compounds tested hit in one or more screens of this group. Rule as the data show it, unless noted: active = inhibition above about 27%; inactive = the rest.

SMILES	Mtb hypoxia inh	FBA Mtb inh	DUSP3 inh	GDH-TPI counter-1	Mtb betalactam	Mtb FBA confirm	GDH-TPI counter-2	others
COC(=O)COc1ccc2cc(-c3ccc(OC)cc3)c(=O)oc2c1	14	44*	39	17	99	188*	171*
O=C(c1ccccc1)N(Cc1ccccc1)c1ccccn1	2	-1	-1	-2	-3	/	/
CC(C)(C)c1ccc(C(=O)NC(=S)Nc2nc3c(s2)CCCC3)cc1	10	6	3	8	3	/	/
CC(=NNC(=O)c1ccc(Cl)cc1)c1ccc(Br)s1	0	/	/	/	/	/	/
OC(c1cccc(Cl)c1)c1ncc(-c2cccc3ccccc23)[nH]1 (stereo not given)	/	37*	/	7	/	146*	103*
N/C(=N\OC(=O)c1ccoc1)c1ccc(Br)cc1	9	38*	6	-3	-7	155*	150*
CCCC(=O)Nc1ccc2c(c1)C(=O)NC2=O	5	33*	15	1	-1	115*	88*
Cc1nn(CCO)c2nc(-c3cccs3)cc(C(F)(F)F)c12	3	100*	7	24	10	180*	168*
CC(C)(C)c1cc(NCCCn2ccnc2)n2ncc(-c3ccc(Cl)cc3)c2n1	5	61*	53*	14	99	60*	41*
COc1cccc(N2CC(=O)N(NC(=O)c3sc4nc(C)cc(C)c4c3N)CC2=O)c1	-5	54*	23	5	-2	+	175*
O=C1CC(c2ccco2)CC2=C1C(c1ccccc1)n1nc(C(F)(F)F)nc1N2 (stereo not given)	/	28*	-6	13	-2	64*	53*
Cc1ccc(O)c(-c2cc3ccccc3[nH]2)c1	-1	52*	20	16	1	71*	45*
Cc1cc(C)cc(Cn2c3ccc(NC(=S)NCc4ccccc4F)cc3c(=O)n2C)c1	/	25	/	5	/	/	/
COc1ccc(S(=O)(=O)NCCC(=O)OCc2cc(=O)oc3cc(C)ccc23)cc1[N+](=O)[O-]	0	1	/	6	/	/	/
O=C(Nc1ccc(Br)c2ccccc12)c1ccc2ccccc2c1O	/	31*	13	12	5	-34	-29
CN1C(=O)C(O)(CC(=O)C=CC=Cc2ccccc2)c2ccccc21 (stereo not given)	10	/	/	/	/	/	/
COc1ccc(SCCN2CCC(NC(=O)OCc3ccccc3)CCC2=O)cc1 (stereo not given)	8	/	/	/	/	/	/
CCc1ccc(NC(=O)Cc2cn(C)c3ccccc23)cc1	6	1	17	-3	-1	/	/
CCOc1ccc(-c2nc3n(c(=O)c2C#N)CCS3)cc1	16	32*	2	16	4	71*	62*
O=[N+]([O-])c1ccc(-c2ccc(C=Nc3cccc4ccccc34)o2)cc1	5	71*	8	33*	-7	12	-4	GDH-TPI DR=>10
COc1ccc(-c2cc3ccccc3[nH]2)cc1	15	29*	4	0	6	74*	62*
O=C(O)CCS(=O)(=O)c1nc(-c2cccs2)cc(C(F)(F)F)n1	12	38*	18	31*	/	196*	128*
OC1CNc2c(ccc3ccccc23)C1 (stereo not given)	8	101*	/	7	/	175*	154*
CN1CCN(S(=O)(=O)c2ccc(N3CCN(C(c4ccccc4)c4ccccc4)CC3)nc2)CC1	5	81*	-2	4	0	+	173*
O=CNc1ccc2c3c(cccc13)-c1ccccc1-2	-1	79*	/	7	/	70*	51*
SMILES	Mtb hypoxia inh	FBA Mtb inh	DUSP3 inh	GDH-TPI counter-1	Mtb betalactam	Mtb FBA confirm	GDH-TPI counter-2	others
CCOc1cc(/C=C2\C(=O)NC(=O)N(C)C2=O)cc([N+](=O)[O-])c1O	7	-9	4	14	-1	/	/
COc1ccc(OC)c(S(=O)(=O)NN=Cc2cn(CC(N)=O)c3ccccc23)c1	-6	/	/	/	/	/	/
COc1ccc(C2CC(=O)C3=C(C2)Nc2ncnn2C3c2ccccc2)cc1 (stereo not given)	/	5	7	7	-6	/	/
O=C(NNC(=O)c1ccc(NC(=O)c2ccccc2)cc1)c1ccc(F)cc1	8	-2	27	0	-5	/	/
[N-]=[N+]=NCCC=CC1NS(=O)(=O)OCC1O (stereo not given)	7	/	/	/	/	/	/
Cc1cc2oc(=O)cc(CN3CCCC3)c2cc1Cl	/	9	/	/	/	/	/
O=S1(=O)CCOCC(Cc2ccccc2)N1Cc1ccc(Cl)cc1 (stereo not given)	16	/	/	/	/	/	/
Cc1nc2ccc(C(=O)O)cc2c2c1CC(C)S2 (stereo not given)	/	61*	0	3	46	44*	30*
Cc1ccc(NC(=O)C2CCCCC2)cc1C	17	-1	/	8	42	/	/
Fc1cccc(-c2cc3nc(-c4ccccc4)cc(N4CCC5(CC4)OCCO5)n3n2)c1	/	53*	48	7	18	-2	-6
COC(=O)C1=C(c2ccc(OC)c(OC)c2)CC2CCC1N2C(=O)NCc1ccco1 (stereo not given)	6	/	/	/	/	/	/
c1ccc2[nH]c(-c3ccnc4ccccc34)nc2c1	-3	45*	26	25	1	119*	87*
CCCn1nc2cc(C(=O)NC3CCc4ccccc43)ccc2c1OCC (stereo not given)	18	40*	9	0	3	71*	64*

Compound activity from PubChem BioAssay.
